# Screen size: about 16,000 compounds; about 5,100 (32%) were called active. Another 25% or so got no clear call; they are omitted. Calls come from the whole dose curve; as a rule, active = well fitted curve in the direction sought with a large enough effect; inconclusive = small, poorly fitted or top-dose-only effect, or effect the other way; inactive = no such curve, though single readings can be large or run the other way. This is one part of the list.
# Biological target: Cytochrome P450 3A4 (Homo sapiens) (UniProt P08684)
# Test: Cytochrome panel assay with activity outcomes
# Conditions: recombinant CYP, pro-luciferin dealkylation, luminescence, p450-cyp3a4; series mostly up to 57.1 µM; activity, negative = inhibition: at the top concentration
# % is set by controls: 0 for no effect and ±100 for the full control effect.
# Sequence of Cytochrome P450 3A4 (Homo sapiens) (P08684 whole entry, looked up): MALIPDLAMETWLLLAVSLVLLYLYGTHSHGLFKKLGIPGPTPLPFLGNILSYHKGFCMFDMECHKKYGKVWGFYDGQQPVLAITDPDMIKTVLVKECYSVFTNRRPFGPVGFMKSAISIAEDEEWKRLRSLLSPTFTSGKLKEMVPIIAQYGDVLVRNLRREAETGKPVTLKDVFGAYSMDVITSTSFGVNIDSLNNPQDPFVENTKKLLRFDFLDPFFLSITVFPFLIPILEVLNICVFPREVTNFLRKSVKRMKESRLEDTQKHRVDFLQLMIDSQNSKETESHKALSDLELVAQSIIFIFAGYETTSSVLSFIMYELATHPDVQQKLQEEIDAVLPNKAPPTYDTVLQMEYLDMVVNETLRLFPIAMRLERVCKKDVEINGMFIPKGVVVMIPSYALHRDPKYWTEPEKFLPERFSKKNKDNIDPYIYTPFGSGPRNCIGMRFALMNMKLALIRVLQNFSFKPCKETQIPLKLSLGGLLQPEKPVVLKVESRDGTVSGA
SMILES,"activity, negative = inhibition",AC50
O=S(=O)(C=C(c1ccccc1)c1ccccc1)c1ccccc1,3.56% (inactive),–
COc1ccc(NC(=O)C(F)(F)F)cc1OC,1.85% (inactive),–
O=C1[C@H]2[C@H]3[C@H](O)[C@H](O)C/C(=N/OCc4ccccc4)[C@@H]3CC[C@@H]2C(=O)N1Cc1ccc2c(c1)OCO2,–,2 µM (active)
CCn1c(C)nc2cc(C(=O)NNS(=O)(=O)c3ccccc3F)ccc21,1.94% (inactive),–
O=C(NCCCn1ccnc1)Nc1ccc(Cl)cc1,–,0.398 µM (active)
COc1ccc(-n2c(C)n[nH]c2=O)cc1,28.8% (inactive),–
COc1ccccc1-c1cc(N(C)Cc2ccco2)ncn1,-15.2% (inactive),–
COc1ccc(Cc2nnc(NC(=O)CSc3ccc(C)cc3)s2)cc1OC,–,8.91 µM (active)
NC([N-]/N=C/c1ccccn1)=[S]=[Fe].O=S(=O)(O)O,-4.8% [at 11.4 µM] (inactive),–
CC(C)OC(=O)c1nnn(-c2nonc2N)c1CSc1ccccn1,–,0.398 µM (active)
COc1cc(C(=O)NC(=S)Nc2cccc(-c3cc4ccccc4oc3=O)c2)cc(OC)c1OC,–,6.31 µM (active)
NC(N)=NC(N)=Nc1ccccc1,-12.3% (inactive),–
CCOC(=O)CC(NC(=O)c1cccs1)c1ccc(OCC)cc1 (centres undefined),-4.62% (inactive),–
COc1cc(CN2CCCCC2)cc2cc(C(=O)O)c(=O)oc12,-36.8% [at 11.4 µM] (inactive),–
CON(c1nc(N(C)C)nc(N(C)C)n1)S(=O)(=O)c1ccccc1Cl,–,12.6 µM (active)
Cc1ccc(C(=O)c2cn(-c3ccc(F)c(Cl)c3)nn2)cc1,-1.47% (inactive),–
CCOC(=O)c1ccc(Cl)c(NC(=O)c2ccc(-c3ccccc3)cc2)c1,6.61% [at 11.4 µM] (inactive),–
CCOC(=O)C1CCN(C(=O)C2CCN(c3nc4ccc(OC)cc4s3)CC2)CC1,18.5% (inactive),–
c1nc(NC2CCNCC2)c2cc(-c3ccc4c(c3)OCO4)ccc2n1,–,25.1 µM (active)
CCCCc1nc(SCC(=O)Nc2ncccn2)n[nH]1,-1.67% (inactive),–
Cn1c(CCN2CCCCC2)nc2cc([N+](=O)[O-])ccc21,9.92% (inactive),–
O=C(Nc1cccc(F)c1)N1CC2(CCN(S(=O)(=O)c3ccccc3)CC2)C1,-16.5% (inactive),–

SMILES,"activity, negative = inhibition",AC50
CC(C)(C)C(=O)N1CCc2cc(-c3csc(N)n3)ccc21,–,8.91 µM (active)
Cc1ccnn2cc3c(=O)n(C)c(=O)n(C)c3c12,-5.05% (inactive),–
C[N+](C)(C)/N=C\c1ccc(O)c(O)c1,-21.1% [at 11.4 µM] (inactive),–
O=C(CCl)Nc1ccc(Oc2cnc3ccccc3n2)cc1,–,14.1 µM (active)
COCCNc1ccnc(-c2ccccc2CN(C)C)n1,-19.7% (inactive),–
COc1ccc(-c2ccc(=O)n(CC(=O)Nc3nnc(C(C)C)s3)n2)cc1OC,-18% (inactive),–
C[C@@H](C(=O)NCCF)[C@H]1C[C@]1(C)[C@H](NC(=O)OCc1ccccc1)c1ccccc1,–,3.98 µM (active)
COc1cccc(C(CC(=O)Nc2cccc3ccccc23)NC(=O)c2ccccc2)c1 (centres undefined),–,2.24 µM (active)
Cc1c(NC(=O)CSc2nnc3c4ccccc4n(CCc4ccccc4)c3n2)c(=O)n(-c2ccccc2)n1C,–,10 µM (active)
CC(=O)N1CCC2(CC1)CCN(c1cccc(-c3ccccc3)c1)CC2,-17.6% (inactive),–
COc1ccc(NC(=O)c2cc(C(C)C)on2)cc1OC,-5.54% (inactive),–
O=C(Nc1ccccc1)N1CCSc2cc(Cl)ccc21,-17.4% (inactive),–
C[C@H](O)CO[C@H]1[C@H]2O[C@H]3[C@H](O)[C@@H](O)[C@@H](O[C@H]4[C@H](O)[C@@H](O)[C@@H](O[C@H]5[C@H](O)[C@@H](O)[C@@H](O[C@H]6[C@H](O)[C@@H](OC[C@H](C)O)[C@@H](O[C@H]7[C@H](O)[C@@H](OC[C@H](C)O)[C@@H](O[C@H]8[C@H](O)[C@@H](O)[C@@H](O[C@@H]([C@@H]1O)[C@@H](CO)O2)O[C@@H]8CO)O[C@@H]7CO)O[C@@H]6CO)O[C@@H]5CO)O[C@@H]4CO)O[C@@H]3CO,0.0498% (inactive),–
CCOc1ccccc1C1C(C(N)=O)=C(C)Nc2nc(-c3ccc(OC)cc3)nn21 (centres undefined),–,12.6 µM (active)
CCCc1cc2c(cc1NC(=O)c1ccccc1Cl)OCO2,–,2.24 µM (active)
Cn1cc(-c2nc3cnc(N4CCNCC4)nc3n(Cc3ccc(F)cc3)c2=O)c2ccccc21,–,12.6 µM (active)
COc1cccc(/C=N/n2c(=S)n(C)c3cc(C)c(C)cc32)c1OC,-9.43% [at 2.29 µM] (inactive),–
COC(=O)COc1ccsc1C(=O)OC,-5.82% (inactive),–
CC(N)=NCc1cccc(CN)c1,-12.2% (inactive),–
COc1cc(C)ccc1OCCCOc1ccccc1Br,3.33% [at 2.29 µM] (inactive),–
CCOC(=O)CSC1=NC(=O)/C(=C\c2ccc(Cl)cc2)S1,11.4% (inactive),–
CCN1C(=O)CC(N2CCN(CC(=O)NC(C)C)CC2)C1=O (centres undefined),1.59% (inactive),–

SMILES,"activity, negative = inhibition",AC50
CCn1c(SCC(=O)Nc2ccc3c(c2)OCCO3)nc2c(c1=O)SC(C)C2 (centres undefined),–,10 µM (active)
Nc1nonc1-n1nncc1-c1ccccc1,–,15.8 µM (active)
C=CCSc1nnc(-c2cc3c(C(F)(F)F)nn(C)c3s2)n1C,–,8.91 µM (active)
C=CCn1c(SCc2ccc(C(=O)Nc3ccccc3)cc2)nnc1-c1ccccc1,–,4.47 µM (active)
O=C1/C(=C\c2ccc(Br)o2)SC(=Nc2ccccc2)N1c1ccccc1,-27.8% (inactive),–
COc1ccc2c(c1)CCc1sc(NC(=O)c3ccc(C)cc3)nc1-2,–,10 µM (active)
C[N+](C)(C)CC[N+]1(C)Cc2c(Cl)c(Cl)c(Cl)c(Cl)c2C1,-12.8% (inactive),–
CSc1ccccc1N1CCN(C(=O)Nc2ccc3c(c2)NC(=O)CO3)CC1,8.81% (inactive),–
Cc1cc(C=O)c(C)n1-c1ccc(N2CCCCC2)c([N+](=O)[O-])c1,-19.9% (inactive),–
Cc1cccc(NC(=O)CSc2nc3nc(C)cc(C)c3c(=O)[nH]2)c1,–,3.55 µM (active)
O=C(Nc1ccc2c(c1)OCCO2)C1CCN(C(=O)c2ccccc2)CC1,21.8% (inactive),–
O=C(c1cccc(F)c1)N1CCC2(CC1)CN(c1ccncc1)C2,22.2% (inactive),–
Cc1cccc(Oc2ncnc3onc(C)c23)c1C,-11% (inactive),–
Cc1ccc(C2C(C(=O)c3sc(C)nc3C)=C(O)C(=O)N2CCN2CCOCC2)o1 (centres undefined),-18.5% (inactive),–
COC(=O)[C@@]1(Cc2ccc(OC)cc2)[C@H]2c3cc(C(=O)N4CCCC4)n(CCn4cc([N+](=O)[O-])nc4C)c3C[C@H]2CN1C(=O)c1ccccc1,–,3.98 µM (active)
CCCc1cc2c(n1Cc1cc(F)cc(F)c1)C(C)C1CN(C(=O)c3ccccc3)C(C)(C(=O)OC)C21 (centres undefined),–,3.16 µM (active)
O=C(Nc1ccccc1Cl)c1ccccc1Cl,1.04% (inactive),–
O=c1[nH][nH]c(=S)c(=O)[nH]1,-14.1% [at 11.4 µM] (inactive),–
O=C(O)COc1ccc(OCCNC[C@@H](O)COc2ccccc2)cc1,-17.3% (inactive),–
C[C@H](CN(C)C)C(O)(c1ccccc1)c1ccccc1,-14.1% [at 11.4 µM] (inactive),–

# — PubChem BioAssay AID1851 (National Center for Advancing Translational Sciences (NCATS), 2009)
